Experimental data taken from PubChem BioAssay (NCATS).
Several values for one entry are separate records, joined by “and”; a condition that tells them apart may be missing. Equal values may be shown once. Inconclusive results are not listed. Activity calls are given as the source filed them. Unless noted, calls come from the whole dose curve; as a rule, active = well fitted curve in the direction sought with a large enough effect; inconclusive = small, poorly fitted or top-dose-only effect, or another doubt; inactive = no such curve, though single readings can be large; an effect the other way counts as inactive or inconclusive.

Assays:
[1] = Cell Viability - HUV-EC-C (AID 542); note: % is set by controls: 0 for no effect and ±100 for the full control effect; nearly all actives have a fitted effect of over 35% in size
Outline: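 HUV-EC-C human vascular endothelial cells, 1000/well, exposed to compound for 40 hr at 37 °C in complete medium. Intracellular ATP was read by CellTiter-Glo luminescence. AC50 came from Hill-equation fits of concentration-response data.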

[2] = Cellular Toxicity (caspase-3) HepG2 (AID 654);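 note: cells exposed to compound for 16 hours before reading; 0% = DMSO alone and 100% = caspase signal from 100 µM tamoxifen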
Outline: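 HepG2 cells (1500/well) were treated 16 h at 37 °C in complete medium, then caspase 3/7 activity was read by Caspase-Glo luminescence. Data were normalized to DMSO and 100 uM tamoxifen; AC50 came from Hill-equation fits of qHTS concentration-response.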

[3] = Cellular Toxicity (caspase-3) MRC-5 (AID 659);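 note: 0% = DMSO basal and 100% = 10 µM staurosporine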
Outline: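 Concentration-dependent caspase 3/7 activation is measured in human normal lung fibroblasts (MRC-5) following 16-hour treatment. AC50 values come from standard Hill-equation modeling of luminescence normalized to DMSO and 10 uM staurosporine.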

[4] = Cellular Toxicity (caspase-3) Mesangial (AID 660);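 note: cells exposed to compound for 16 h before the caspase read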
Outline: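 Human renal glomerular mesangial cells, 1000/well, 5 h at 37 C before 16 h compound treatment. Caspase-Glo 3/7 luminescence after 20 min; normalized to DMSO and 100 uM tamoxifen, AC50 from Hill fit.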

[5] = Cellular Toxicity (caspase-3) Hek293 (AID 664); conditions: HEK293 caspase-3 activation, DMSO = 0%, 100 µM tamoxifen = 100%; at 92.2 µM (top of the series);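 note: cells exposed to compound for 16 h at 37 °C before readout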
Outline: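 HEK293 cells in complete medium treated 16 h at 37 °C, then Caspase-Glo 3/7 luminescence read after 20 min at room temperature. Normalized to DMSO and 100 uM tamoxifen; AC50 from Hill fit of concentration-response.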

[6] = Cellular Toxicity (caspase-3) NIH 3T3 (AID 666);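 note: caspase signal read after 16 h compound exposure; 0% = DMSO basal and 100% = 100 µM tamoxifen stimulation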
Outline: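 Mouse NIH 3T3 fibroblasts (1000/well) treated 16 h at 37 C; caspase-3/7 activity measured by Caspase-Glo 3/7 luminescence after 20 min. Normalized to DMSO and 100 uM tamoxifen; AC50 from Hill fits.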

[7] = MultiTox-Fluor Cytotoxicity Assay - LYMP1-002 - Live Cells (AID 955); note: % is set by controls: 0 for no effect and ±100 for the full control effect
Outline: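 Human lymphoblastoid LYMP1-002 cells, 2500/well, treated 16 h at 37 C in complete medium. Live-cell protease activity via GF-AFC fluorescence (Ex/Em 405/510) after 60 min reagent incubation; AC50 from Hill fits.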

[8] = Cell Viability - LYMP1-003 - Assay at 40 hr (AID 964); note: % is set by controls: 0 for no effect and ±100 for the full control effect; nearly all actives have a fitted effect of over 60% in size
Outline: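 LYMP1-003 human lymphoblastoid cells, 2500/well, preincubated 5 h at 37 C, then treated with compound for 40 h at 37 C. Intracellular ATP read by CellTiter-Glo luminescence after 30 min at room temperature; AC50 from Hill-equation fits.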

[9] = Cell Viability - LYMP2-004 (AID 966);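 note: plate controls were DMSO only for no effect and tetraoctylammonium bromide control for full effect; nearly all actives have a fitted effect of over 65% in size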
Outline: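 Lymphoblastoid LYMP2-004 cells, 2500 per well, were preincubated for 5 hr and then treated with compound for 24 h at 37 C in complete medium. Viability was read as cellular ATP by CellTiter-Glo luminescence, and AC50 values were taken from Hill fits to concentration-response data.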

[10] = Cell Viability - LYMP2-009 (AID 968);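 note: 0% = DMSO alone and the full-kill end = tetraoctylammonium bromide at 92 µM; nearly all actives have a fitted effect of over 55% in size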
[11] = Cell Viability - LYMP2-011 (AID 969);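 note: 0% = DMSO only and full inhibition = 92 µM tetraoctylammonium bromide; nearly all actives have a fitted effect of over 60% in size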
Outline: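 2500 cells/well in complete medium, compound-treated 24 h at 37 C. Viability read as intracellular ATP by CellTiter-Glo luminescence after 30 min at room temperature. AC50 from Hill fits of qHTS concentration-response data.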

[12] = Cell Viability - LYMP2-017 (AID 972); note: % is set by controls: 0 for no effect and ±100 for the full control effect; nearly all actives have a fitted effect of over 55% in size
Outline: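 LYMP2-017 human lymphoblastoid cells (2500/well) settled 5 hr at 37 C, then exposed to compound 24 hr at 37 C in complete medium. Viability taken as intracellular ATP by CellTiter-Glo luminescence after 30 min at RT; AC50 from Hill fits.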

[13] = Cell Viability - LYMP2-025 (AID 976);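 note: plate controls were DMSO only for no effect and tetraoctylammonium bromide control for full effect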
Outline: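 Human lymphoblastoid LYMP2-025 cells, 2500/well, exposed 24 h at 37 C in complete medium in 1536-well qHTS. Viability as cellular ATP by CellTiter-Glo luminescence; AC50 from Hill fits of concentration-response data.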

[14] = Cell Viability - LYMP2-026 (AID 989); note: % is set by controls: 0 for no effect and ±100 for the full control effect; nearly all actives have a fitted effect of over 50% in size
Outline: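 Human lymphoblastoid LYMP2-026 cells, 2500/well, exposed to compound 24 h at 37 C in complete medium. Viability as intracellular ATP by CellTiter-Glo luminescence; AC50 from Hill fits of qHTS concentration-response.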

[15] = target: Vitamin D3 receptor (Homo sapiens) (UniProt P11473); assay: qHTS assay for small molecule agonists of vitamin D receptor signaling (AID 588543; calls by dose curve;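 note: 0% = DMSO basal and 100% = reference agonist control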)
Sequence of Vitamin D3 receptor (Homo sapiens) (P11473 whole entry, looked up): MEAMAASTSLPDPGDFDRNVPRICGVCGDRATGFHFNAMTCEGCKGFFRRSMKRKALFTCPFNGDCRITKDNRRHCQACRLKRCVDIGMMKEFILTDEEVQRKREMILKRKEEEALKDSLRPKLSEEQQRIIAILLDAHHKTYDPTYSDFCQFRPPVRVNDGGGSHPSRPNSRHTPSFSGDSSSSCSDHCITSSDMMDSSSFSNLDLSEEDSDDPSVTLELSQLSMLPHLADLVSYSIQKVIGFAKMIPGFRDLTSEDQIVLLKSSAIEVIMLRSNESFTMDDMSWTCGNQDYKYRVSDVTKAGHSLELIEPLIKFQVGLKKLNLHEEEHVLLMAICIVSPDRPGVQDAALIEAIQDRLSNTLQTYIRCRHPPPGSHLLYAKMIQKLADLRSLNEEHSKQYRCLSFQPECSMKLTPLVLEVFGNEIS
Outline: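 VDR-UAS-bla HEK293T cells, 2000/well, 2% charcoal-stripped FBS; compound titration 16 h at 37 C; CCF4 beta-lactamase ratio read. Normalized to 50 nM 1-alpha,25-dihydroxyvitamin D3 (100%) and DMSO; Hill fit gives EC50, efficacy.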

[16] = qHTS assay for small molecule disruptors of the mitochondrial membrane potential - 1 hr assay (AID 651754; calls by dose curve; note: % is set by controls: 0 for no effect and ±100 for the full control effect; nearly all actives have a fitted effect of over 35% in size)
Outline: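 HepG2 cells, attached overnight, were exposed to compound for 1 hr at 37C, then stained 30 min with a potentiometric dye. Ratio of red aggregate (590nm) to green monomer (535nm) fluorescence reports membrane potential; collapse shifts signal toward green.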

[17] = target: Nuclear receptor ROR-gamma (Homo sapiens) (UniProt P51449); assay: qHTS assay for small molecule antagonists of the retinoid-related orphan receptor gamma (ROR-gamma) signaling pathway (AID 651802);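 note: luciferase reporter luminescence driven by ROR response element; % is set by controls: 0 for no effect and ±100 for the full control effect; nearly all actives have a fitted effect of over 60% in size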
Sequence of Nuclear receptor ROR-gamma (Homo sapiens) (P51449 whole entry, looked up): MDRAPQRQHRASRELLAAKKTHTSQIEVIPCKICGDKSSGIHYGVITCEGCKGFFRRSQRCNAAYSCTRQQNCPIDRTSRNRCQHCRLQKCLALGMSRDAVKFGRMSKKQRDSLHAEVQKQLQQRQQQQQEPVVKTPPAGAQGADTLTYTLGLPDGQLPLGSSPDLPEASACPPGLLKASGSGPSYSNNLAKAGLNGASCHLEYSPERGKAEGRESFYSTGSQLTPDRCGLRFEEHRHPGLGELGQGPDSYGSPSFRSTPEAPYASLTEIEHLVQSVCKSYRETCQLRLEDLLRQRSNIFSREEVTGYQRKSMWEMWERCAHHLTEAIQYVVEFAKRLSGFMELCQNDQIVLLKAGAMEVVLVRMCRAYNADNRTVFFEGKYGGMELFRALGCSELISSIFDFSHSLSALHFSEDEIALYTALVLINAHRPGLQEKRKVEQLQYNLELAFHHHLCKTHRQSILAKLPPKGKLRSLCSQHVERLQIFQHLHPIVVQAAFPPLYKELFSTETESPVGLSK
Outline: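 CHO cells with TET-inducible ROR-gamma and RORE-luciferase reporter, dosed then doxycycline-induced. After 16 h at 37C, One-Glo luminescence read; decreased signal indicates antagonism.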

[18] = qHTS assay for small molecule agonists of the antioxidant response element (ARE) signaling pathway measured by Nrf2-dependant transcriptional activity (AID 720636; active = well fitted curve in the direction sought with a large enough effect in the repeat runs; an effect the other way counts as inactive or inconclusive;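 note: HepG2 cells with an ARE-driven luciferase reporter; % of control where 0% means no effect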)
Outline: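 Reporter gene assay, HepG2 ARE-luc: 16 hr compound, 37 C, 5% CO2; read-out luciferase luminescence.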

[19] = qHTS assay for small molecule agonists of the antioxidant response element (ARE) signaling pathway measured by Nrf2-dependant transcriptional activity - cell viability counter screen (AID 720653; active = well fitted curve in the direction sought with a large enough effect in the repeat runs; an effect the other way counts as inactive or inconclusive; note: % is set by controls: 0 for no effect and ±100 for the full control effect); conditions: ARE-bla HepG2 viability, CellTiter-Glo ATP luminescence, 16 h; stronger effect = lower value
Outline: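 Cytotoxicity counter screen: intracellular ATP quantified by CellTiter-Glo luminescence in the same ARE-bla HepG2 plates, after 16 h compound exposure and a 2 h beta-lactamase substrate step.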

[20] = qHTS assay for small molecule activators of the p53 signaling pathway (AID 651743; active = well fitted activation curve with a large enough effect in the signal ratio, not every such curve was filed as active; the % refers to the signal ratio; note: % of control where 0% means no effect); conditions: HCT-116 p53RE-bla, beta-lactamase FRET ratio, 16 h; activation: stronger effect = higher value
Outline: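 Read-out is fluorescence intensity from the LiveBLAzer B/G FRET substrate, added for 2 hours at room temperature after HCT-116 p53RE-bla cells had been incubated with compounds for 16 hours at 37 C.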

Clc1cccc(Cl)c1Cl
inactive: Potency [1] | outcome [2] | outcome [3] | outcome [4] | caspase-3 activation [5] -0.313% | Potency [6] | outcome [7] | Potency [8] | Potency [9] | Potency [10] | Potency [11] | Potency [12] | Potency [13] | Potency [14] | outcome [15] | Potency [16] | Potency [17] | Potency [18] | max response [19] -3.73% and 1.34%

Nc1cc(Cl)ccc1Cl
inactive: outcome [2] | outcome [3] | outcome [4] | caspase-3 activation [5] -0.435% | Potency [6] | outcome [7] | Potency [8] | Potency [9] | Potency [10] | Potency [13] | Potency [14] | activation [20] -3.16% | Potency [16] | Potency [17] | Potency [18] | max response [19] 5.24%

CC(=O)NNc1ccccc1
inactive: outcome [2] | outcome [3] | outcome [4] | caspase-3 activation [5] -1.37% | Potency [6] | outcome [7] | Potency [8] | Potency [9] | Potency [10] | Potency [11] | Potency [12] | Potency [13] | outcome [15] | Potency [16] | Potency [17] | Potency [18] | max response [19] 1.56%

CC(Cl)(Cl)Cl
inactive: Potency [1] | outcome [2] | outcome [3] | outcome [4] | caspase-3 activation [5] -1.64% | Potency [6] | outcome [7] | Potency [9] | Potency [10] | Potency [11] | Potency [12] | Potency [13] | Potency [14] | outcome [15] | activation [20] -0.56% and -3.67% | Potency [16] | Potency [17] | Potency [18] | max response [19] 0.834% and -5.56%

N#CCCC#N
inactive: outcome [3] | outcome [4] | caspase-3 activation [5] 1.14% | Potency [6] | outcome [7] | Potency [8] | Potency [9] | Potency [10] | Potency [12] | Potency [13] | Potency [14] | outcome [15] | activation [20] -0.196% | Potency [17] | Potency [18] | max response [19] 1.41%

S=C1NCCN1
inactive: Potency [1] | outcome [2] | outcome [4] | caspase-3 activation [5] -0.864% | Potency [6] | outcome [7] | Potency [8] | Potency [11] | Potency [12] | Potency [13] | Potency [14] | outcome [15] | activation [20] -4.05% and -5.02% | Potency [18] | max response [19] 4.7% and 5.28%

C=C(C)CCl
inactive: Potency [1] | outcome [2] | outcome [3] | outcome [4] | caspase-3 activation [5] -0.774% | Potency [6] | outcome [7] | Potency [8] | Potency [9] | Potency [10] | Potency [11] | Potency [12] | Potency [13] | Potency [14] | outcome [15] | activation [20] -3.39% | Potency [16] | Potency [17] | Potency [18] | max response [19] -2.48%
